Data taken from PubChem BioAssay (Tox21).
Inconclusive results are not listed. Where a call stands in place of a potency, no number is given. The source made the active and inactive calls. The call rests on the fitted dose curve; in most records, active means well fitted cell-killing curve with a large enough effect in the repeat runs; inconclusive means weak or mixed curves, or effect the other way; inactive means no such curve, though single readings can be large or run the other way. Positions of bridges follow the written chain, without caps; N, C: chain ends. Non-standard residues stand in square brackets, D forms with d. Residues, ends and D or L forms follow the SMILES beside them. *: point of attachment. X2 = CC[C@H](C)CCCCC(=O)*; Dab = NCC[C@H](N)C(=O)O

experiment: qHTS assay to identify small molecule antagonists of the thyroid receptor (TR) signaling pathway - cell viability counter screen (AID 743064); details: GH3.TRE-Luc viability, CellTiter-Fluor, 24 h; series mostly up to 70.3 µM; further: nearly all actives have a fitted effect of over 50% in size
Text: National Center for Advancing Translational Sciences [NCATS]
NIH Chemical Genomics Center [NCGC]
U.S. Environmental Protection Agency [EPA]
National Institutes of Environmental Health Sciences [NIEHS]
National Toxicology Program [NTP]
U.S. Food and Drug Administration [FDA]
Thyroid receptor (TR), a nuclear hormone receptor, plays an important role in development, proliferation, differentiation, metabolism, brain function, and cardiovascular system. […] To profile the Tox21 10K compound library in TR signaling, a cell-based GH3-TRE-Luc assay (GH3.TRE-Luc cell line, developed by the laboratory of Dr. Albertinka J. Murk, Wageningen University) was used to measure the inhibition of TR. GH3 (rat pituitary tumor) cells stably expressing a TR activity sensor consisting of two TR response elements and a luciferase reporter gene. The cytotoxicity of the Tox21 compound library against the GH3.TRE-Luc cell line was tested in parallel by measuring the cell viability using CellTiter-Fluor assay (Promega, Madison, WI) in the same wells.
Tox21 Assay Protocol Summary:
GH3.TRE-Luc cells were dispensed at 1500 cells/4 uL/well into 1536-well white solid bottom plates using a Multidrop Combi dispenser (Thermo Fisher Scientific Inc., Waltham, MA). After the assay plates were incubated at 37 C for 4 hours, 23 nL of library compound or DMSO controls was transferred to the assay plates by a pintool station (Kalypsys, San Diego, CA), followed by addition of 1 ul of T3 (1 nM, final concentration in the wells) to stimulate TR transactivation. The assay plates were incubated at 37 C for 23.5 h, and then 1 uL of CellTiter-Fluor reagent (Promega, Madision, WI) of measuring cytotoxicity was added to each well using a Bioraptr Flying Reagent Dispenser (FRD) workstation (Beckman Coulter, Indianapolis, IN, USA). The plates were incubated at 37C and 5% CO2 for additional 30 min, and fluorescence intensity was measured by a ViewLux plate reader (PerkinElmer, Shelton, CT).
Potency means the concentration at half of the fitted maximal effect.

Compound | Potency
CCCCCCCCCCCCCCCC(=O)O[C@@H]1[C@@H](O)[C@@H](O)[C@@H]([C@H](NC(=O)[C@@H]2C[C@@H](CCC)CN2C)[C@H](C)Cl)O[C@@H]1SC | inactive
O=C(O)c1ccc(NC(=O)[C@H](Cc2ccc(O)cc2)NC(=O)c2ccccc2)cc1 | inactive
C=C1C(=O)O[C@H]2[C@H]1CC/C(C)=C\CC[C@@]1(C)O[C@@H]21 | 8.41 µM (active)
CC1(C)C(\C=C/C=C\C=C/C=C2/N(CCCCS(=O)(=O)O)c3ccc4ccccc4c3C2(C)C)=[N+](CCCCS(=O)(=O)[O-])c2ccc3ccccc3c21 | 15 µM (active)
O=C(NNCS(=O)(=O)O)c1ccncc1 | inactive
O=C(O)c1cc(O)c2c(c1)[O][Bi][O]2 | inactive
NS(=O)(=O)c1cc2c(cc1Cl)NC(Cc1ccccc1)NS2(=O)=O (stereo not given) | inactive
CCOC(=O)C1=C[C@@H](OC(CC)CC)[C@H](NC(C)=O)[C@@H](N)C1 | inactive
CC(=O)O[C@H]1C(=O)[C@@]2(C)[C@H]([C@H](OC(=O)c3ccccc3)[C@]3(O)C[C@H](OC(=O)[C@H](O)[C@@H](NC(=O)c4ccccc4)c4ccccc4)C(C)=C1C3(C)C)[C@]1(OC(C)=O)CO[C@@H]1C[C@@H]2O | 0.266 µM (active)
O=C(O)CO.[NH2-].[NH2-].[Pt+2] | inactive
CC1C(=O)CC2C3(C)CCC2(C(C)C(=O)O)C(=O)C13 (stereo not given) | inactive
CSc1nc2cc(Oc3cccc(Cl)c3Cl)c(Cl)cc2[nH]1 | 13.3 µM (active)
CCN(CC)CCOc1ccc(-c2nc3cc(Cl)ccc3s2)cc1 | 8.41 µM (active)
O=C(/C=C/c1cccc(F)c1)NC1CC1 | inactive
CC[C@@H](C(=O)[C@@H](C)[C@@H](O)[C@H](C)[C@@H]1O[C@@H]([C@@H](CC)C(=O)O)CC[C@@H]1C)[C@H]1O[C@]2(C=C[C@@H](O)[C@]3(CC[C@@](C)([C@H]4CC[C@](O)(CC)[C@H](C)O4)O3)O2)[C@H](C)C[C@@H]1C | 0.668 µM (active)
NCCCC[C@H](NC(=O)[C@@H]1CCCN1C(=O)[C@@H]1CSSC[C@H](N)C(=O)N[C@@H](Cc2ccccc2)C(=O)N[C@@H](Cc2ccccc2)C(=O)N[C@@H](CCC(N)=O)C(=O)N[C@@H](CC(N)=O)C(=O)N1)C(=O)NCC(N)=O | inactive
CC[C@H](C)CCCCC(=O)N[C@@H](CCN)C(=O)N[C@H](C(=O)N[C@@H](CCN)C(=O)N[C@H]1CCNC(=O)[C@@H]([C@H](C)O)NC(=O)[C@H](CCN)NC(=O)[C@H](CCN)NC(=O)[C@H](CC(C)C)NC(=O)[C@@H](CC(C)C)NC(=O)[C@H](CCN)NC1=O)[C@@H](C)O (X2-[Dab]T[Dab][Dab][Dab][dL]L[Dab][Dab][dT]; lactam 4-C) | inactive
CCC(=O)OCC(=O)[C@@]1(OC(=O)CC)[C@@H](C)C[C@H]2[C@@H]3CCC4=CC(=O)C=C[C@]4(C)[C@@]3(Cl)[C@@H](O)C[C@@]21C | inactive
CCOC(=O)c1c[nH]c2cc(OCC(C)C)c(OCC(C)C)cc2c1=O | inactive
CCCCCCCCCCCCCC[n+]1ccc(C)cc1 | 7.5 µM (active)

Compound | Potency
C#C[C@]1(O)CC[C@H]2[C@@H]3CCC4=C/C(=N/O)CC[C@@H]4[C@H]3CC[C@@]21CC | 29.8 µM (active)
C[C@H](N)C(=O)N[C@@H](C)P(=O)(O)O | inactive
C[C@]12CC[C@@H]3c4ccc(OC(=O)c5ccccc5)cc4CC[C@H]3[C@@H]1CC[C@@H]2O | inactive
Cc1cc(Nc2ccccc2C(=O)O)ccc1Cl | inactive
CC(=O)N=c1sc(S(N)(=O)=O)nn1C | inactive
CNCC(O)c1ccc(OC(=O)C(C)(C)C)c(OC(=O)C(C)(C)C)c1 (stereo not given) | 12.7 µM (active)
NNc1nnc(Cc2ccncc2)c2ccccc12 | inactive
NC(=O)OC[C@@H]1[C@H](NC(=O)/C(=N\OCC(=O)O)c2csc(N)n2)C(=O)N1S(=O)(=O)O | inactive
CC(=O)Nc1c(I)c(C(=O)N[C@H]2C(O)O[C@H](CO)[C@@H](O)[C@@H]2O)c(I)c(N(C)C(C)=O)c1I (stereo not given in full) | inactive
CCCCOC(=O)C(=O)Nc1cccc(-c2nn[nH]n2)c1 | inactive
C#CCC(Cc1cnc2nc(N)nc(N)c2n1)c1ccc(C(=O)N[C@@H](CCC(=O)O)C(=O)O)cc1 (stereo not given in full) | inactive
CC(C)(C)NCC(O)CSc1nc(-c2ccc(C(N)=O)s2)cs1 (stereo not given) | inactive
CCC(Cc1c(I)cc(I)c(O)c1I)C(=O)O (stereo not given) | inactive
CNC(=O)c1c(I)c(C(=O)NCC(=O)Nc2c(I)c(C(=O)O)c(I)c(C(=O)NCCO)c2I)c(I)c(N(C)C(C)=O)c1I | inactive
CCCCC[C@H](O)/C=C/[C@H]1[C@H](O)CC(=O)[C@@H]1CCCCCCC(=O)O | inactive
CCC(=O)OCC(=O)[C@@]1(OC(=O)CC)[C@H](C)C[C@H]2[C@H]3[C@H]([C@@H](O)C[C@@]21C)[C@@]1(C)C=CC(=O)C=C1C[C@H]3Cl | inactive
NC(=O)c1ccc[n+]([C@@H]2O[C@H](COP(=O)([O-])OP(=O)(O)OC[C@H]3O[C@@H](n4cnc5c(N)ncnc54)[C@H](O)[C@@H]3O)[C@@H](O)[C@H]2O)c1 | inactive
CCSc1ccc2c(c1)N(CCCN1CCN(C)CC1)c1ccccc1S2 | inactive
C=CCSSSCC=C | inactive
O=C(NCCNCC(O)COc1ccc(O)cc1)N1CCOCC1 (stereo not given) | inactive
